Measured values as given in the supplement of paper PMC12669032.

Tests used:
Assay in all cases: growth AUC relative to DMSO control (median of replicates) (fraction); higher = more growth (less inhibition), active = hit call of the paper
Conditions in all cases: 20 µM; 24 h;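 active = AUC reduced over 20% with Padj below 0.05 in at least 2 of 3 replicates; inactive = otherwise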
[1] = test system: Akkermansia muciniphila
How it was run: (§1)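 Area under the growth curve was normalised to the plate median of solvent-only wells, or to row and column medians on the industrial chemical plate. Growth curves came from anaerobic gut bacterial monocultures in mGAM at 37 °C, seeded at OD600 0.05 with 20 µM compound (1% DMSO), and read at OD600 hourly for 24 h with the minimum OD set to 0. The value is the median of three biological replicates grown on separate days.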

[2] = test system: Bacteroides caccae
How it was run: as §1

[3] = test system: Bacteroides clarus
How it was run: as §1

[4] = test system: Bacteroides dorei
How it was run: as §1

[5] = test system: Bacteroides stercoris
How it was run: as §1

[6] = test system: Bacteroides thetaiotaomicron
How it was run: as §1

[7] = test system: Bacteroides uniformis
How it was run: as §1

[8] = test system: Bifidobacterium longum subsp. longum
How it was run: as §1

[9] = test system: Clostridium difficile
How it was run: as §1

[10] = test system: Collinsella aerofaciens
How it was run: as §1

Measured: growth AUC

CCCCCCC(C)OC(=O)COc1nc(F)c(Cl)c(N)c1Cl (stereo not given)
inactive: [1] 0.94 | [2] 0.885 | [3] 0.874 | [4] 1 | [5] 0.699 | [6] 0.97 | [7] 0.874 | [8] 0.848 | [9] 0.952 | [10] 0.928

CCCCC(CC)COC(=O)COc1ccc(Cl)cc1C (stereo not given)
inactive: [1] 1.15 | [2] 0.995 | [3] 0.997 | [4] 0.977 | [5] 0.983 | [6] 0.987 | [7] 0.943 | [8] 0.986 | [9] 0.979 | [10] 0.907

[S]
inactive: [1] 1.05 | [2] 0.954 | [3] 1 | [4] 1.07 | [5] 1.07 | [6] 1.02 | [7] 1.06 | [8] 1.01 | [9] 1.01 | [10] 0.946

C[S+](C)CCC(=O)O.[Cl-]
inactive: [1] 0.964 | [2] 1.03 | [3] 0.974 | [4] 1.04 | [5] 0.974 | [6] 1 | [7] 1.01 | [8] 1.01 | [9] 1.01 | [10] 0.986

COC(=O)c1ccc(C(=O)OC)cc1
inactive: [1] 0.99 | [2] 0.964 | [3] 0.978 | [4] 1.01 | [5] 1.02 | [6] 0.991 | [7] 0.972 | [8] 0.993 | [9] 1.01 | [10] 1.01

O=C(O)COc1ccc(Cl)cc1CO
inactive: [1] 1.15 | [2] 0.99 | [3] 0.995 | [4] 0.721 | [5] 0.938 | [6] 0.971 | [7] 0.98 | [8] 1 | [9] 1.03 | [10] 0.96

CN(C)c1ccc(N=NS(=O)(=O)[O-])cc1.[Na+]
inactive: [1] 1.03 | [2] 1.02 | [3] 1.01 | [4] 0.957 | [5] 1.06 | [6] 0.955 | [7] 0.98 | [8] 0.978 | [9] 1.03 | [10] 1.02

CN(C)C=O
inactive: [1] 1.08 | [2] 0.991 | [3] 1.05 | [4] 0.936 | [5] 1.05 | [6] 1.01 | [7] 1.05 | [8] 1.13 | [9] 0.999 | [10] 1.01

CC(C)(SC(=O)N1CCCCC1)c1ccccc1
inactive: [1] 0.978 | [2] 0.973 | [3] 0.982 | [4] 1.01 | [5] 0.945 | [6] 0.927 | [7] 0.965 | [8] 1.01 | [9] 0.99 | [10] 1

CCOC(=O)CSc1nc(C(C)(C)C)nn1C(=O)N(C)C
inactive: [1] 1.03 | [2] 0.951 | [3] 0.96 | [4] 0.94 | [5] 0.815 | [6] 0.978 | [7] 0.989 | [8] 0.96 | [9] 1.01 | [10] 0.931

CC[N+](CC)(CC(=O)Nc1c(C)cccc1C)Cc1ccccc1.O=C([O-])c1ccccc1
inactive: [1] 1.24 | [2] 0.992 | [3] 1.05 | [4] 1.04 | [5] 1.11 | [6] 0.999 | [7] 0.993 | [8] 0.98 | [9] 1.04 | [10] 1

COC1CCC2(CC1)NC(=O)C(c1cc(C)ccc1C)C2O (stereo not given)
inactive: [1] 1.08 | [2] 0.974 | [3] 1.04 | [4] 1.02 | [5] 1.14 | [6] 0.999 | [7] 1.02 | [8] 1.05 | [9] 1.01 | [10] 1.05

O=C(O)c1cccc2nnsc12
inactive: [1] 0.935 | [2] 0.996 | [3] 0.998 | [4] 0.964 | [5] 0.963 | [6] 1.01 | [7] 1.01 | [8] 1.03 | [9] 0.99 | [10] 0.977

COc1ccccc1C(=O)NS(=O)(=O)c1ccc(C(=O)NC2CC2)cc1
inactive: [1] 0.895 | [2] 1.01 | [3] 0.994 | [4] 1 | [5] 1.03 | [6] 0.954 | [7] 0.999 | [8] 0.954 | [9] 0.985 | [10] 1.02

COC(=O)c1csc(C)c1S(=O)(=O)NC(=O)n1nc(OC)n(C)c1=O
inactive: [1] 1.17 | [2] 0.981 | [3] 1 | [4] 0.967 | [5] 1.02 | [6] 0.993 | [7] 0.955 | [8] 1.04 | [9] 0.931 | [10] 0.956

CCOC(=O)C(C)Oc1ccc(Oc2cnc3cc(Cl)ccc3n2)cc1 (stereo not given)
inactive: [1] 1.01 | [2] 0.978 | [3] 0.953 | [4] 0.942 | [5] 1.01 | [6] 0.992 | [7] 0.932 | [8] 1.06 | [9] 1.03 | [10] 1.02

CCOc1ccc(NC(=O)OC(C)C)cc1OCC
inactive: [1] 1.08 | [2] 0.95 | [3] 1.02 | [4] 0.928 | [5] 1.2 | [6] 0.844 | [7] 0.938 | [8] 1.05 | [9] 0.971 | [10] 0.974

COCC(=O)N(c1c(C)cccc1C)C(C)C(=O)O (stereo not given)
inactive: [1] 1.09 | [2] 0.998 | [3] 1 | [4] 1.01 | [5] 1.13 | [6] 1.04 | [7] 0.997 | [8] 0.951 | [9] 0.95 | [10] 1.08

CCSC(=O)N(CC)CC
inactive: [1] 1.01 | [2] 0.998 | [3] 0.991 | [4] 1.01 | [5] 1.1 | [6] 1.03 | [7] 1.01 | [8] 0.929 | [9] 0.982 | [10] 0.982

CCOCCc1ccc(OCCNc2ncnc(CC)c2Cl)c(C)c1C
inactive: [1] 0.937 | [2] 0.929 | [3] 0.883 | [4] 0.942 | [5] 0.975 | [6] 0.915 | [7] 0.887 | [8] 0.923 | [9] 0.998 | [10] 0.94

O=S(=O)(Cc1ccc(Cl)cc1)c1ccc(Cl)cc1
inactive: [1] 0.848 | [2] 1 | [3] 0.981 | [4] 1.02 | [5] 1.12 | [6] 0.963 | [7] 0.997 | [8] 1.03 | [9] 1.01 | [10] 1.01

CCCOC(=O)c1ccc(C(=O)OCCC)nc1
inactive: [1] 1.06 | [2] 1.01 | [3] 0.99 | [4] 1.04 | [5] 0.94 | [6] 1.02 | [7] 0.99 | [8] 1.05 | [9] 0.99 | [10] 0.967

CC(C)CCCCCCc1ccc(O)cc1
inactive: [1] 0.981 | [2] 1.03 | [3] 1.03 | [4] 1.01 | [5] 0.923 | [6] 0.992 | [7] 0.965 | [8] 1.03 | [9] 1.07 | [10] 0.979

CNC(=O)Nc1nc2ccccc2s1
inactive: [1] 0.957 | [2] 0.953 | [3] 0.999 | [4] 0.959 | [5] 1.1 | [6] 1.01 | [7] 0.966 | [8] 0.955 | [9] 0.969 | [10] 0.942

Cc1nn(C)c(F)c1C(=O)Nc1ccccc1C(C)CC(C)C (stereo not given)
inactive: [1] 0.94 | [2] 0.97 | [3] 0.959 | [4] 0.988 | [5] 1.04 | [6] 0.968 | [7] 0.947 | [8] 0.992 | [9] 0.982 | [10] 1.02

CCC(C)Nc1nc(N)nc(Cl)n1 (stereo not given)
inactive: [1] 1.09 | [2] 0.906 | [3] 0.995 | [4] 1.02 | [5] 1.16 | [6] 1.01 | [7] 0.949 | [8] 1.03 | [9] 0.974 | [10] 1.01

COC(=O)Cc1cccc2ccccc12
inactive: [1] 1.01 | [2] 1.01 | [3] 0.989 | [4] 0.965 | [5] 1.07 | [6] 0.995 | [7] 1 | [8] 1.02 | [9] 1.01 | [10] 0.96
